Reference: PubChem BioAssay AID1159580 (chemical genetic matrix, 2015)
Values joined by “and” are separate entries in the source; they are usually repeats but may differ in a detail not shown here. Equal entries are not always repeated. Among all 5,500 compounds or so, about 2,000 (36%) were called active. Inconclusive results (about 18%) are left out. Rule as the data show it: active = normalized growth mostly below about 0.91 (no sharp cut-off); inconclusive = no clear call, values can overlap the other calls; inactive = mostly above about 0.92. This is one part of the list.

Assay: chemical genetic growth profiling, strain panel (AID 1159580);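 also: tested at 20 µM; growth read once vehicle control cultures reached saturation at 30 °C; 1 = growth at the plate median or of vehicle wells; lower values mean less growth of the strain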
Settings: S. cerevisiae deletion strains, growth OD
[1] = locus YDR150W, strain NUM1, stronger effect = lower value
[2] = locus YMR307W, strain GAS1, stronger effect = lower value
[3] = locus YNL128W, strain TEP1, stronger effect = lower value
[4] = locus YNL153C, strain GIM3, stronger effect = lower value
[5] = locus YPL055C, strain LGE1, stronger effect = lower value
[6] = locus YHR030C, strain SLT2, stronger effect = lower value
[7] = locus YHR079C, strain IRE1, stronger effect = lower value
[8] = locus YJL095W, strain BCK1, stronger effect = lower value
[9] = locus YJR066W, strain TOR1, stronger effect = lower value
[10] = locus YLR113W, strain HOG1, stronger effect = lower value
[11] = locus YNL183C, strain NPR1, stronger effect = lower value
[12] = locus YOR231W, strain MKK1, stronger effect = lower value
[13] = locus YPL256C, strain CLN2, stronger effect = lower value

Measured: normalized growth

O=c1[nH]c2cc(Cl)ccc2c(O)c1-c1ccc(Oc2ccccc2)cc1
inactive: locus YAL040C, strain CLN3, stronger effect = lower value 1 | locus YCL061C, strain MRC1 (second series), stronger effect = lower value 0.993 | [1] 0.992 | locus YDR363W, strain ESC2, stronger effect = lower value 1 | locus YER002W, strain NOP16, stronger effect = lower value 1.01 | locus YGR078C, strain PAC10, stronger effect = lower value 1.01 | locus YJR075W, strain HOC1, stronger effect = lower value 0.987 | locus YMR263W, strain SAP30, stronger effect = lower value 0.999 | [2] 0.983 | [3] 1.02 | [4] 1.03 | locus YNL175C, strain NOP13, stronger effect = lower value 1 | locus YNL197C, strain WHI3, stronger effect = lower value 1.01 | locus YNL224C, strain SQS1, stronger effect = lower value 1 | locus YNL322C, strain KRE1, stronger effect = lower value 0.988 | locus YOR083W, strain WHI5 (second series), stronger effect = lower value 0.99 | [5] 1.01

O=C(O)c1cc(O)c2c(c1)[C@@H]([C@@H]1c3cc(C(=O)O)cc(O)c3C(=O)c3c(O[C@H]4O[C@H](CO)[C@@H](O)[C@H](O)[C@H]4O)cccc31)c1cccc(O[C@H]3O[C@H](CO)[C@@H](O)[C@H](O)[C@H]3O)c1C2=O
inactive: [6] 1.09 | [7] 1.08 | [8] 1.02 | [9] 1 | [10] 1.06 | [11] 1.02 | [12] 1.05 | [13] 1.08

O=C(O)c1cc(O)c2c(c1)[C@@H]([C@H]1c3cc(C(=O)O)cc(O)c3C(=O)c3c(O[C@H]4O[C@H](CO)[C@@H](O)[C@H](O)[C@H]4O)cccc31)c1cccc(O[C@H]3O[C@H](CO)[C@@H](O)[C@H](O)[C@H]3O)c1C2=O
inactive: locus YAL013W, strain DEP1, stronger effect = lower value 1.02 | locus YAL021C, strain ccr4, stronger effect = lower value 0.983 | locus YAL026C, strain drs2, stronger effect = lower value 1.01 | locus YAL030W, strain snc1, stronger effect = lower value 1.02 | locus YBL061C, strain skt5, stronger effect = lower value 1.01 | locus YBR009C, strain hhf1, stronger effect = lower value 1.04 | locus YBR021W, strain FUR4, stronger effect = lower value 1.02 | locus YBR023C, strain chs3, stronger effect = lower value 1.02 | locus YBR171W, strain sec66, stronger effect = lower value 1.02 | locus YBR229C, strain ROT2, stronger effect = lower value 1.01 | locus YBR231C, strain swc5, stronger effect = lower value 1.02 | locus YBR279W, strain paf1, stronger effect = lower value 1.01 | locus YCL011C, strain gbp2, stronger effect = lower value 1.02 | locus YCL016C, strain dcc1, stronger effect = lower value 1.02 | locus YCL029C, strain bik1, stronger effect = lower value 1 | locus YCL061C, strain MRC1, stronger effect = lower value 0.987 | locus YCL069W, strain vba3, stronger effect = lower value 1.01 | locus YCR088W, strain abp1, stronger effect = lower value 1.02 | locus YDL005C, strain med2, stronger effect = lower value 1 | locus YDL035C, strain GPR1, stronger effect = lower value 1.02 | locus YDL040C, strain nat1, stronger effect = lower value 1.04 | locus YDL074C, strain BRE1, stronger effect = lower value 1.04 | locus YDL101C, strain DUN1, stronger effect = lower value 1.01 | locus YDL134C, strain PPH21, stronger effect = lower value 1.01 | locus YDL185W, strain tfp1, stronger effect = lower value 1.01 | locus YDL192W, strain arf1, stronger effect = lower value 0.995 | locus YDR001C, strain nth1, stronger effect = lower value 1.04 | locus YDR069C, strain doa4, stronger effect = lower value 1.01 | locus YDR101C, strain arx1, stronger effect = lower value 0.98 | locus YDR137W, strain rgp1, stronger effect = lower value 0.953 | [1] 1.02 | locus YDR159W, strain sac3, stronger effect = lower value 1.02 | locus YDR162C, strain NBP2, stronger effect = lower value 1.02 | locus YDR297W, strain sur2, stronger effect = lower value 1.02 | locus YDR318W, strain mcm21, stronger effect = lower value 1.01 | locus YDR334W, strain swr1, stronger effect = lower value 1.05 | locus YDR335W, strain msn5, stronger effect = lower value 1.02 | locus YDR388W, stronger effect = lower value 1 | locus YDR392W, strain spt3, stronger effect = lower value 0.93 | locus YDR502C, strain sam2, stronger effect = lower value 0.995 | locus YEL003W, strain gim4, stronger effect = lower value 1.02 | locus YEL061C, strain CIN8 (second series), stronger effect = lower value 1.05 | locus YEL061C, strain CIN8, stronger effect = lower value 1.01 | locus YER015W, strain faa2, stronger effect = lower value 1.01 | locus YER016W, strain bim1, stronger effect = lower value 1.02 | locus YER110C, stronger effect = lower value 1 | locus YER155C, strain BEM2 (second series), stronger effect = lower value 1.01 | locus YER155C, strain BEM2, stronger effect = lower value 1.01 | locus YER167W, strain BCK2, stronger effect = lower value 1.01 | locus YFR010W, strain ubp6, stronger effect = lower value 1.02 | locus YGL078C, strain dbp3, stronger effect = lower value 0.993 | locus YGL086W, strain mad1, stronger effect = lower value 1 | locus YGL167C, strain pmr1, stronger effect = lower value 1.03 | locus YGL173C, strain kem1, stronger effect = lower value 1.02 | locus YGL227W, strain vid30, stronger effect = lower value 1.05 | locus YGL240W, strain doc1, stronger effect = lower value 0.989 | locus YGL248W, strain PDE1, stronger effect = lower value 1.02 | locus YGL253W, strain hxk2, stronger effect = lower value 1.02 | locus YGR135W, strain pre9, stronger effect = lower value 1.01 | locus YGR252W, strain gcn5, stronger effect = lower value 0.949 | locus YHR013C, strain ard1, stronger effect = lower value 1.06 | locus YHR027C, strain rpn1, stronger effect = lower value 1.05 | [6] 1.01 and 0.986 | locus YHR079C, strain IRE1 (second series), stronger effect = lower value 1 | [7] 0.981 | locus YHR094C, strain hxt1, stronger effect = lower value 0.999 | locus YHR129C, strain ARP1, stronger effect = lower value 1.01 | locus YHR142W, strain chs7, stronger effect = lower value 1.09 | locus YHR200W, strain rpn10, stronger effect = lower value 0.991 | locus YIL066C, strain RNR3, stronger effect = lower value 1.02 | locus YIL073C, strain SPO22, stronger effect = lower value 1.06 | locus YIL125W, strain kgd1, stronger effect = lower value 1 | locus YIR030C, strain dcg1, stronger effect = lower value 0.999 | locus YJL092W, strain hpr5, stronger effect = lower value 1.01 | [8] 1.03 and 0.978 | locus YJL129C, strain trk1, stronger effect = lower value 1.04 | locus YJL134W, strain LCB3, stronger effect = lower value 1.02 | locus YJL154C, strain vps35, stronger effect = lower value 1.02 | locus YJL164C, strain tpk1, stronger effect = lower value 1 | locus YJL166W, strain qcr8, stronger effect = lower value 0.958 | locus YJL168C, strain set2, stronger effect = lower value 1.02 | locus YJL187C, strain SWE1 (second series), stronger effect = lower value 1.02 | locus YJL187C, strain SWE1, stronger effect = lower value 1.01 | locus YJR043C, strain POL32, stronger effect = lower value 1 | [9] 0.934 | locus YKL009W, strain mrt4, stronger effect = lower value 1.11 | locus YKL068W, stronger effect = lower value 1.01 | locus YKL085W, strain MDH1 (second series), stronger effect = lower value 1.03 | locus YKL085W, strain MDH1, stronger effect = lower value 1.03 | locus YKL160W, strain elf1, stronger effect = lower value 0.993 | locus YKR001C, strain vps1, stronger effect = lower value 1.02 | locus YKR026C, strain gcn3, stronger effect = lower value 1.02 | locus YLL001W, strain dnm1, stronger effect = lower value 1.02 | locus YLL026W, stronger effect = lower value 1.02 | locus YLL041C, strain sdh2, stronger effect = lower value 1.01 | locus YLR027C, strain aat2, stronger effect = lower value 1.02 | locus YLR039C, strain RIC1, stronger effect = lower value 1.03 | locus YLR058C, strain SHM2, stronger effect = lower value 1.01 | locus YLR102C, strain apc9, stronger effect = lower value 1 | [10] 1.01 | locus YLR221C, strain rsa3, stronger effect = lower value 0.986 | locus YLR258W, strain gsy2, stronger effect = lower value 0.99 | locus YLR262C, strain YPT6 (second series), stronger effect = lower value 0.979 | locus YLR262C, strain YPT6, stronger effect = lower value 1.1 | locus YLR268W, strain sec22, stronger effect = lower value 0.998 | locus YLR320W, strain mms22, stronger effect = lower value 1.03 | locus YLR330W, strain CHS5, stronger effect = lower value 1.01 | locus YLR342W, strain FKS1 (second series), stronger effect = lower value 0.985 | locus YLR342W, strain FKS1, stronger effect = lower value 1.04 | locus YLR370C, strain arc18, stronger effect = lower value 1 | locus YLR371W, strain rom2, stronger effect = lower value 0.999 | locus YLR384C, strain iki3, stronger effect = lower value 1.02 | locus YLR418C, strain cdc73, stronger effect = lower value 0.993 | locus YML016C, strain PPZ1, stronger effect = lower value 1.01 | locus YML032C, strain rad52, stronger effect = lower value 0.998 | locus YML120C, strain ndi1, stronger effect = lower value 1.01 | locus YML124C, strain tub3, stronger effect = lower value 0.997 | locus YMR058W, strain fet3, stronger effect = lower value 1.03 | locus YMR078C, strain ctf18, stronger effect = lower value 1 | locus YMR125W, strain sto1, stronger effect = lower value 1.02 | locus YMR129W, stronger effect = lower value 1.04 | locus YMR205C, strain PFK2, stronger effect = lower value 0.958 | locus YMR223W, strain ubp8, stronger effect = lower value 0.997 | locus YMR231W, strain pep5, stronger effect = lower value 1.01 | [2] 1 | locus YNL067W, strain RPL9B, stronger effect = lower value 1.01 | locus YNL071W, strain lat1, stronger effect = lower value 1.03 | [3] 1.05 | [4] 1 | [11] 0.937 | locus YNL209W, strain ssb2, stronger effect = lower value 1.01 | locus YNL233W, strain BNI4, stronger effect = lower value 1.01 | locus YNL248C, strain rpa49, stronger effect = lower value 1 | locus YNL250W, strain rad50, stronger effect = lower value 1.02 | locus YNL271C, strain bni1, stronger effect = lower value 1 | locus YNL298W, strain CLA4, stronger effect = lower value 0.993 | locus YNL307C, strain MCK1, stronger effect = lower value 1.01 | locus YNL322C, strain KRE1 (second series), stronger effect = lower value 1.02 | locus YNR049C, strain mso1, stronger effect = lower value 1.05 | locus YNR052C, strain pop2, stronger effect = lower value 0.978 | locus YOL006C, strain TOP1, stronger effect = lower value 1.04 | locus YOL012C, strain htz1 0.926 | locus YOL147C, strain pex11, stronger effect = lower value 1 | locus YOR001W, strain rrp6, stronger effect = lower value 1.04 | locus YOR061W, strain CKA2, stronger effect = lower value 1.02 | locus YOR069W, strain VPS5, stronger effect = lower value 1.02 | locus YOR083W, strain WHI5, stronger effect = lower value 0.957 | locus YOR106W, strain vam3, stronger effect = lower value 0.979 | locus YOR136W, strain idh2, stronger effect = lower value 1.01 | locus YOR144C, strain elg1, stronger effect = lower value 1.01 | locus YOR184W, strain ser1, stronger effect = lower value 1.02 | [12] 0.988 | locus YOR265W, strain rbl2, stronger effect = lower value 1.01 | locus YOR270C, strain vph1, stronger effect = lower value 1.05 | locus YOR290C, strain snf2, stronger effect = lower value 0.997 | locus YOR316C, strain cot1, stronger effect = lower value 1 | locus YPL051W, strain arl3, stronger effect = lower value 0.995 | [5] 1.01 | locus YPL078C, strain atp4, stronger effect = lower value 0.979 | locus YPL106C, strain sse1, stronger effect = lower value 0.977 | locus YPL240C, strain hsp82, stronger effect = lower value 0.993 | locus YPL241C, strain CIN2, stronger effect = lower value 1.02 | [13] 1.03 | locus YPR119W, strain clb2, stronger effect = lower value 1 | locus YPR141C, strain kar3, stronger effect = lower value 1 | locus YPR163C, strain tif3, stronger effect = lower value 1.01 | locus YPR167C, strain met16, stronger effect = lower value 0.99 | strain wtn01, stronger effect = lower value 1.01
active: locus YDR195W, strain ref2 1.17 [resistant] | locus YEL037C, strain rad23, stronger effect = lower value 1.09 [resistant] | locus YJL095W, strain BCK1 (second series), stronger effect = lower value 1.12 [resistant] | locus YLR357W, strain rsc2, stronger effect = lower value 1.28 [resistant] | locus YOR070C, strain gyp1, stronger effect = lower value 1.08 [resistant] | locus YOR080W, strain dia2, stronger effect = lower value 1.13 [resistant]
